Screening results from PubChem BioAssay.
Sampled rows, rich in hits. Any-hit rate of the full collection: about 4.6%.
USP8 inh – inhibitors of human USP8 deubiquitinase. P40818. purified USP8, Ub-rhodamine cleavage fluorescence, 30 min. inhibition, % at 20 µM. 47,000 tested, 4.2% active
UCHL1 block – human UCHL1 deubiquitinase inhibition. purified UCHL1, Ub-rhodamine cleavage fluorescence. 47,000 tested, 0.2% active. AID 1645859. inhibition, % at 20 µM
Target sequence (P09936 whole entry, looked up): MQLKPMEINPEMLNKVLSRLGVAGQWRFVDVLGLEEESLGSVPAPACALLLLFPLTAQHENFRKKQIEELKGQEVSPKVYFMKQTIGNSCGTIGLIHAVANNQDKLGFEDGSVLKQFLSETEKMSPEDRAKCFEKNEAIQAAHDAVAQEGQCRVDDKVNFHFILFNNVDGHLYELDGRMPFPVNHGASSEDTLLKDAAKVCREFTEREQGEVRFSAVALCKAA
USP7 inh – inhibitors of human USP7 deubiquitinase. purified USP7, Ub-rhodamine cleavage fluorescence. AID 1645854. inhibition, % at 20 µM. 47,000 tested, 0.3% active
USP10 inh – blocks human USP10 ubiquitin-rhodamine cleavage; inhibition, % at 20 µM; AID 1645856; purified USP10, Ub-rhodamine fluorescence, 60 min; Q14694; 47,000 tested, 1.1% active
Large screens that a line does not name were inactive. Cut-off read from the data, not from the text of the source: active = inhibition above about 30%; inactive = the rest.

Cc1cc2occ(CC(=O)N3CCCCC3c3nnc(-c4cnccn4)o3)c2cc1C (stereo not given)	USP8 inh 30.2
Cc1cccc(C(=O)OCC(=O)Nc2ccc(N3CCOCC3)cc2)c1O	none (no result: USP7 inh)
Cc1cc(C)cc(C(=O)N2CCCC(C(=O)N3CCCC3)C2)c1 (stereo not given)	none
CCCc1oc2cc(O)ccc2c(=O)c1Oc1ccccc1	none
O=S(=O)(c1ccc(F)cc1)c1nc(-c2ccco2)oc1SCc1ccc(F)cc1	none
CNc1nccc(-c2ccc(F)cc2)c1C#N	none
Nc1ccc(NC(=O)c2cc3c(s2)CCC3)cc1[N+](=O)[O-]	USP8 inh 57.1
O=C1NC(=N/N=C/c2ccccc2)SC1Cc1cc(C(F)(F)F)ccc1Cl (stereo not given)	USP10 inh 46.6
O=C(O)c1cccc2[nH]c(-c3ccc(O)cc3)nc12	USP8 inh 41
COc1ccc(/C(C#N)=C\c2ccc3c(c2)OCO3)cc1	USP8 inh 30
CCN1C(=O)[C@H]2CN(CCOC)C[C@H]2C12CCN(C(=O)Cc1ccccc1)CC2	none
O=C(c1c(F)cccc1F)N1CCCC(c2[nH]nc3nccnc23)C1 (stereo not given)	USP8 inh 30.5
Cc1cccc(O)c1C(=O)OC(C)c1cccc2nc3c(C(=O)O)cc4c(c3nc12)C(C)c1cccc2c1N4c1cccc(C(=O)O)c1N2 (stereo not given)	USP8 inh 95.2, UCHL1 block 95.2, USP7 inh 99.5, USP10 inh 98.7
COc1cc2c(cc1OC)CN(C(=O)CCS(=O)(=O)c1ccc(Cl)cc1)CC2	USP8 inh 76.0
Cc1ccc(N2CC(C(=O)N3CCC(C(=O)Nc4ccccc4C)CC3)CC2=O)cc1 (stereo not given)	none
COc1cc(C2NC(=O)NC(C)=C2C(=O)OC2CCCC2)cc(OC)c1OC (stereo not given)	none
COc1ccc(CCNC(=O)Cc2cc(-c3ccc(F)cc3F)on2)cc1OC	none
Cc1ccc(NC(=O)Cn2c(=O)n(CC(=O)NCCc3ccccc3)c(=O)c3sccc32)cc1C	USP8 inh 50.4, USP10 inh 40.3
Cc1c(CNCc2ccc(F)cc2)c(C(=O)O)c(C)n1-c1ccccc1	USP8 inh 43
Cc1c(Cl)cccc1NC(=O)C1Cc2ccccc2CN1C(=O)c1ccccc1 (stereo not given)	none
Cn1c(=O)n(CCOc2ccc(F)cc2)c(=O)c2cnc(-c3cccnc3)nc21	none
O=C(Nc1cc(=O)[nH]c2nc(COc3ccccc3)nn12)c1ccc(Cl)cc1	USP8 inh 34.6
Cc1nc(-c2cccc(NC(=O)C3CC(=O)N(c4ccc(C)c(C)c4)C3)c2)no1 (stereo not given)	none
COc1ccc(S(=O)(=O)Nc2ccc(Cc3ccncc3)cc2)c2ccccc12	USP8 inh 42.6
CCN1C(=O)Cc2cc(NS(=O)(=O)c3cc(C)ccc3C)ccc21	USP8 inh 40.2
CCCC[C@@H](C)/C=C(C)/C=C(\C)C(=O)NC1=C[C@](O)(/C=C/C=C/C=C/C(=O)NC2=C(O)CCC2=O)[C@@H]2O[C@@H]2C1=O	UCHL1 block 34
O=C(Nc1ccccc1)c1ccnc(Nc2ccc(F)cc2)c1	USP8 inh 40.3
Cc1ccnc(-n2c(C)c(C)c3c(=N)n(CCO)cnc32)c1	none
Cc1ccc(NC(=O)CSC2=NC3(CCCCC3)Nc3ccccc32)cc1	USP8 inh 37.7
Cc1cccc(-c2nc(C(N)=O)c3[nH]c(=O)n(-c4ccccc4)c3n2)c1	USP8 inh 74.8
O=C(c1cc(F)cc(F)c1)N1CCCC(c2[nH]nc3nccnc23)C1 (stereo not given)	none
Cn1c(COc2cccc3cccnc23)nnc1SCC(=O)c1ccc(Cl)cc1Cl	USP8 inh 57.9, USP10 inh 36.1
Cc1ccc(-c2cc(C(F)F)n3ncc(C(=O)Nc4ccc(Cl)cc4)c3n2)cc1	none
Cc1ccc(S(=O)(=O)Nc2ccc(S(=O)(=O)Nc3ccc(F)cc3)cc2)cc1	none
O=C(Nc1nc2ccccc2s1)C1CC(=O)N(c2ccccc2)C1 (stereo not given)	none
CCOc1ccc(-c2nsc(NC(=O)Cc3ccc(Cl)cc3)n2)cc1OC	none
O=C(CCc1c[nH]c2ccccc12)N1C[C@@H](O)[C@H](N2CCCC2)C1	none
O=C(N[C@H](CO)Cc1ccccc1)c1nc(-c2ccc(F)cc2)no1	none
Cc1nc(N2CCCC2)ncc1-c1cc(=O)[nH]c(Nc2ccc(Cl)cc2Cl)n1	USP10 inh 51
COc1ccc(-c2cc(-c3nnc(COC(=O)CNS(=O)(=O)c4ccccc4)o3)c3ccccc3n2)cc1OC	none
CCOc1ccc(-n2c(SCC(=O)Nc3ccc(C)cc3)nnc2-c2c[nH]c3ccccc23)cc1	USP8 inh 97.5, USP10 inh 70.5
Cc1nc(C)c(CC(=O)N2CCCCC2c2nnc(-c3nccc4ccccc34)o2)s1 (stereo not given)	none
COc1cc2c(c(OCC(=O)Nc3ccc4c(c3)OCCO4)c1)C(=O)O[C@@H](C)CCCC(=O)CCCCC2	USP8 inh 68.3, USP10 inh 31.7
COc1cc(C2CCN(C(=O)c3ccc(Cl)cc3)CC2)on1	none
Cc1ccc2[nH]c(=O)c(-c3nc4ccc(C)cn4c3NCc3ccc(F)cc3)cc2c1	USP8 inh 78, USP7 inh 51, USP10 inh 47
O=C(Cn1c(-c2nc(-c3cccc(F)c3)no2)cccc1=O)NCc1ccco1	USP8 inh 87.3, USP10 inh 38.0
O=C(/C=C/c1cccc([N+](=O)[O-])c1)N1CCc2ccccc21	USP8 inh 84.2
COc1cccc(-c2ccnc3[nH]c(=O)[nH]c(=O)c23)c1	none
COc1ccc(NC(=O)C2(N(C(=O)CNC(C)=O)c3ccc(OC)cc3)CCCCC2)cc1	none
COC(=O)c1ccccc1NC(=O)Cn1c(=O)n(Cc2ccc(C(=O)NCc3ccco3)cc2)c(=O)c2ccccc21	USP8 inh 38.7, USP10 inh 32.4
O=C1NC/C=C/CC2(CCN(Cc3ccncc3)CC2)C(=O)NCCOc2ccccc21	none
O=C(c1cnc2ccccc2n1)N1CCC(S(=O)(=O)c2ccc(-c3ccco3)cc2)CC1	USP8 inh 55.9
O=C(Cn1nc(-c2ccc3c(c2)OCCO3)ccc1=O)Nc1ccc(Oc2ccccc2)cc1	none
CCN(Cc1ccc(OC)cc1)S(=O)(=O)c1nnc(NC(=O)c2ccccc2)s1	none
Cc1nc(-c2cccc(NC(=O)C3CC(=O)N(c4cccc(Cl)c4)C3)c2)no1 (stereo not given)	USP8 inh 31
CC(C)CC1NC(=O)C2CCCN2C1=O (stereo not given)	USP8 inh 54.0, UCHL1 block 41.5
O=C(Cn1c(=O)c2ccccc2n(CC(=O)Nc2ccc(F)c(Cl)c2)c1=O)NCc1ccco1	USP8 inh 44.2
CC(C)=CCc1c2c(c3occ(-c4ccc(O)c(O)c4)c(=O)c3c1O)C=CC(C)(C)O2	USP10 inh 62.5
